From PubChem
TRPML1 agonist: human mucolipin-1 channel agonism. TRPML1-expressing cells, Ca2+ dye fluorescence, FDSS. AID 624414. 410,000 tested, 0.12% active. activation, % (test concentration not listed); in the data active = activation above about 50%; inconclusive = mostly about 30% to 49%; note: 0% is about no effect
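In this qHTS format, compounds were pin-transferred onto Ca8-dye-loaded TRPML1-DL cells induced with Tet overnight, and intracellular Ca2+ fluorescence was recorded kinetically for 110 s after a 10 s baseline. A subsequent 4uM final 54-4 (EC80) addition followed by a second 110 s read served as the antagonist phase.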
TRHR enhancer: allosterically enhances the human TRH receptor | enhancement, % at 2 µM | TRHR cells, fluo-8 calcium fluorescence, EC20 TRH enhancement | 360,000 tested, 0.66% active | P34981 | AID 493056; in the data active = enhancement above about 30%; note: 0% is about no effect
Target sequence (P34981 whole entry, looked up): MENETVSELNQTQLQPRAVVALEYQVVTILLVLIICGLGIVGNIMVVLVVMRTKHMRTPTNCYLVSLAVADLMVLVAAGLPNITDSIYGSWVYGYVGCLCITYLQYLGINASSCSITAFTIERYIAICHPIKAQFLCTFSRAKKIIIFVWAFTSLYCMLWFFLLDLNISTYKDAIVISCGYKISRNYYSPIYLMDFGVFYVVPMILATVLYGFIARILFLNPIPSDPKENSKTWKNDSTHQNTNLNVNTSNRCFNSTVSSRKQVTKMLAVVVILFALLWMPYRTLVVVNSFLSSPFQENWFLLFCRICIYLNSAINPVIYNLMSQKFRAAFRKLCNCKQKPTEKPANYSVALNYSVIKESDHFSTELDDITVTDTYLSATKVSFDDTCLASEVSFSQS
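Enhancer read-out: after compound pinning and an initial kinetic agonist-mode read, an EC20 of TRH (10 nM final) was injected and fluo-8 calcium signal (Ex 480/Em 530) followed at 1 s/cycle for 100 cycles in TRHR-expressing cells.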
TRPV1 PAM: enhances activation of the human vanilloid receptor TRPV1; Q8NER1; AID 540277; potentiation, % at 8.33 µM; 320,000 tested, 0.02% active; TRPV1-expressing cells, Fluo-8 calcium influx, capsaicin EC20 potentiation; in the data active = potentiation above about 80%; inconclusive = between about 30% and that limit; note: 0% is about no effect
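Cells expressing TRPV1 were dye-loaded with Fluo-8 and read kinetically: 10 s baseline, 3 min after compound (agonist portion), then 2 min after EC20 capsaicin (allosteric enhancer portion). Calcium-bound dye fluorescence at 480/520 nm.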
TRPML1 blocker: blocks the human TRPML1 channel; TRPML1-inducible cells, Ca2+ dye fluorescence, FDSS; hits give low values; inhibition of EC80 agonist-evoked calcium signal; activity change, negative = inhibition, % (concentration not given with the values); 390,000 tested, 0.02% active; AID 624415; in the data active = activity change below about -50%; inconclusive = between about -30% and that limit;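 note: stimulus is agonist 54-4 at its EC80 concentration; % is set by controls: 0 for no effect and ±100 for the full control effect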
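TRPML1-DL cells, Tet-induced overnight (~16 h, 37 °C) at 1,500 cells/well, were loaded with Ca8 no-wash dye plus quencher for 45-90 min at room temperature. Compounds were pinned during FDSS kinetic reading; agonist 54-4 at EC80 (4 uM final) then added.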
TRPV1 agonist: human TRPV1 agonism | 320,000 tested, 0.19% active | TRPV1-expressing cells, Fluo-8 calcium influx, agonist mode | Q8NER1 | activation, % at 8.33 µM | AID 540275; in the data active = activation above about 80%; inconclusive = between about 30% and that limit; note: 0% is about no effect
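Fluo-8 calcium influx in TRPV1-expressing cells, kinetic read (ex 480/em 520 nm). Compound added and read 3 min for agonist activity, followed by capsaicin at EC20 final and 2 min further read for enhancement.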
TRHR ag: agonists of human TRH receptor; P34981; TRHR cells, calcium flux fluo-8, FDSS agonist mode; activation, % at 2 µM; 360,000 tested, 0.18% active; AID 493084; in the data active = activation above about 30%; note: 0% is about no effect
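Agonist-mode FDSS calcium read (Ex 480/Em 530, 1 s cycles) in 1536-well TRHR cells with fluo-8 dye, after 10-cycle baseline and 23 nL compound addition; TRH at EC20 (10 nM final) added afterwards for the enhancer phase.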
Numbers without * were called inactive; ? = inconclusive; . = no result shown. An excerpt weighted towards active compounds, which were near 0.99% of everything screened.

SMILES	TRPML1 agonist	TRHR enhancer	TRPV1 PAM	TRPML1 blocker	TRPV1 agonist	TRHR ag
COc1cc(Br)c(CC(=O)NO)cc1OC	0	.	.	.	.	.
CCN(CC(=O)NCc1ccc(F)cc1)C(=O)/C=C/c1ccco1	1	2	8	-7	-9	0
CC(C)(C)[C@H]1CCC(=O)N(CCSc2ccc(Br)cc2)CC1	0	.	.	.	.	.
COc1ccc(/C=C2\SC(=S)N(c3cccnc3)C2=O)cc1	1	-12	-7	7	2	0
COC(=O)c1c(C)[nH]c(C=Nc2ccc(OC)cc2)c1C	0	38*	-1	3	-3	0
COc1ccc(C(CNC(=O)c2ccco2)N2CCOCC2)cc1 (configuration not stated)	1	-8	-26	9	14	0
CCOc1ccc(NC(=O)C(Cc2ccccc2)N2C(=O)c3cccc4cccc(c34)C2=O)cc1 (configuration not stated)	61*	-1	8	-5	-6	-2
c1ccc(Nc2nc(NCc3ccco3)nc3nccnc23)cc1	0	.	.	.	.	.
CC(C)(C)c1cc(CCC(=O)NCc2ccncc2)cc(C(C)(C)C)c1O	0	8	-12	-4	91*	0
CCCn1c2ccccc2c2cnn(CC(=O)N(CCCOC(C)C)Cc3ccco3)c(=O)c21	4	-2	.	-1	.	-1
Brc1cc(Br)c[n+](CCc2ccccc2)c1	0	.	.	.	.	.
CC1O[C@@H](OC2C(COC3OC(CO)C(O)[C@H](O)C3O)OC(OC3CC[C@]4(C)C(CC[C@@]5(C)[C@@H]4CC=C4[C@@H]6CC(C)(C)CC[C@]6(CO)C(O)C[C@]45C)C3(C)C)C(O)C2O)C(O)C(O)C1O (some centres not stated)	1	.	.	14	.	.
CCOC(=O)C1CCN(C(=O)Cn2nc(CC)n3c(cc4sccc43)c2=O)CC1	0	30*	.	-9	.	0
O=C(CNC(=O)c1cccc2ccccc12)OC(C(=O)Nc1cc(C(F)(F)F)ccc1Cl)c1ccccc1 (configuration not stated)	.	-4	.	.	.	2
CSc1ccc(Nc2nn(-c3ccc(OC(F)(F)F)cc3)nc2C(C)=O)cc1	-1	-3	.	14	.	1
O=C(/C=C/c1ccccc1)N1c2ccccc2Sc2ccc(C(F)(F)F)cc21	0	-3	3	29	20	1
CN(C)c1ccc(C=O)c(Cl)c1	0	.	.	.	.	.
Cc1c(C(N)=O)nnn1-c1ccc(Br)cc1	-1	2	.	-1	.	0
Cc1c(NC(=O)c2ccc(Cl)cc2)cc(C(C)C)c(O)c1S(=O)(=O)c1ccccc1	0	-7	.	-13	.	0
Cc1cc(C)c(-c2noc(C(=O)OC(C)(C)C)c2C(=O)OC(C)(C)C)c(C)c1	53*	-3	14	-3	2	0
CCNc1nc2c(c(=O)n(C)c(=O)n2C)n1Cc1ccc(Cl)cc1	0	0	-3	-19	-1	-2
O=C1CC(c2ccccc2)CC(O)=C1C=NCc1ccccc1 (configuration not stated)	1	-8	-3	-17	1	0
COc1cc(Cl)c(C)cc1NC(=O)c1cnc(N2CCOCC2)c2ccccc12	?	4	.	-30	.	-1
Cc1ccc(C)c(NC(=O)CCn2nc(C)c3c(C)n(-c4ccccc4)nc3c2=O)c1	-1	7	.	-54*	.	0
COc1ccc(-c2noc(CSc3nc4ccccc4c(=O)n3-c3ccc(C)cc3)n2)cc1	0	33*	-1	15	-2	0
SMILES	TRPML1 agonist	TRHR enhancer	TRPV1 PAM	TRPML1 blocker	TRPV1 agonist	TRHR ag
CC(C)(C)OC(=O)N1CCC(c2c(C(=O)N3CCN(C4CCCCC4)CC3)cnn2-c2ccc(F)cc2)CC1	0	-9	-5	-13	4	-1
c1ccc2c(c1)CCCN2	0	.	.	.	.	.
CCCCCCc1cc2cc(-c3nnc(-c4ccc(C)cc4)o3)c(=O)oc2cc1O	?	1	.	-23	.	-1
COc1cccc(C(=O)Nc2c3c(nn2-c2ccc(Cl)cc2)CS(=O)(=O)C3)c1	1	4	.	14	.	-1
COc1ccc(C(=O)c2sc(Nc3cccc(OC)c3)c(C(=O)Nc3cccc(C)c3C)c2N)cc1	61*	6	1	-20	2	-1
Cn1c(=O)nc2n(Cc3ccccc3)c3ccccc3cc-2c1=O	-1	31*	-10	-17	7	0
CCOc1ccc(NC(=O)Cn2c(=O)n(-c3ccc(C)cc3)c(=O)c3cc(OC)c(OC)cc32)cc1	0	5	.	9	.	-1
COC(=O)c1c(C)sc(-c2c(-c3cccc(Cl)c3)[nH]c3c2c(=O)[nH]c(=O)n3C)c1O	29	-2	.	-3	.	36*
CCNC(=O)c1c(NC(=O)Cc2coc3cc(C)cc(C)c23)sc2c1CCCC2	1	5	.	-4	.	1
COc1cc(CNc2ccc3[nH]c(=O)[nH]c3c2)ccc1OCc1c(F)cccc1Cl	0	5	-9	-26	90*	3
CC(C)(C)c1ccc(/C=C/C(=O)N2CCCCC2)cc1	1	4	-20	-9	94*	-1
CCc1nc2ccc(C(=O)Nc3ccc4c(c3)OCO4)cc2nc1CC	1	39*	-8	-15	?	0
CC(=O)Nc1ccc(S(=O)(=O)NC2CC(=O)N(c3ccc4c(c3)OCCO4)C2)cc1 (configuration not stated)	0	40*	-6	4	2	0
COc1ccccc1N1CCN(C(=O)c2cnn(-c3ccc(C)c(C)c3)c2C2CCN(C(=O)OC(C)(C)C)CC2)CC1	59*	-7	.	-10	.	-1
Cc1cc(C)n2nc(C(=O)N3CCCC(Nc4ccc(C(C)C)cc4)C3)cc2n1 (configuration not stated)	-1	-3	-2	-3	86*	0
OC(C[n+]1cccc(Br)c1)c1ccccc1 (configuration not stated)	0	.	.	.	.	.
CCCNC(=O)C1CCC(Cn2c(=O)c3sccc3n(Cc3cccc(OC)c3)c2=O)CC1 (configuration not stated)	0	53*	.	-1	.	0
CC1CCCCN1CCNC(=O)C1CCN(S(=O)(=O)c2cccc3cccnc23)CC1 (configuration not stated)	1	31*	2	-9	-2	0
O=C(COc1ccccc1-c1nc(-c2ccccc2)no1)Nc1ccccc1[N+](=O)[O-]	0	41*	.	-1	.	-1
c1ccc2c(c1)oc1c(Nc3ccc4c(c3)OCCO4)ncnc12	3	-4	2	14	83*	0
Cc1c2ccccc2nc2c(F)c(NC(C)C)c(F)c(F)c12	14	6	-8	-3	19	40*
Cc1ccccc1-c1noc(-c2cc3ccccc3oc2=O)n1	-1	-1	.	-7	.	0
CCc1ccc(C(=O)COC(=O)C(Cc2c[nH]c3ccccc23)NC(=O)c2ccc(Br)cc2)cc1 (configuration not stated)	0	10	.	-7	.	0
Cc1n[nH]c(C)c1CCc1nc2c3ccccc3nc(SCC(N)=O)n2n1	0	33*	-1	19	0	0
Cc1cc(C)n(Cc2ccc(Cl)cc2Cl)c(=O)c1S(=O)(=O)c1ccccc1	71*	9	-11	-3	0	-1
Cc1ccc(NC(=O)C2CCN(c3nc4ccccc4[nH]3)CC2)c(C)c1	1	-3	.	?	.	0
